Bioassay records: PubChem, National Center for Advancing Translational Sciences (NCATS)
Compounds with a hit are over-represented: about 3.8% of the library has one in this group of screens.
A549 viability = counter-screen for Nrf2 inhibitors: cytotoxicity in A549 cells; A549 ARE-Fluc cells, CellTiter-Fluor viability, 18-24 h; 390,000 tested, 0.16% active; AID 504648; Potency, µM (titrated, usually from 46 µM), for the others: at the top dose activity change, negative = cytotoxicity, actives largely listed as inhibitors; also: % is scaled to controls: 0 for no effect and ±100 for the full control effect
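Cytotoxicity counterscreen: CellTiter-Fluor fluorescence was measured in A549 ARE_Fluc cells after 18-24 h of compound exposure in a concentration series. The subsequent BugLite luminescent read reports ARE-luciferase activity.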
ATXN2 expr inh = reduces ATXN2 reporter expression in HEK-293 cells | 360,000 tested, 0.72% active | HEK-293 ATXN2-luciferase reporter, luminescence, 24 h | Potency, µM (series often up to 57 µM), without a hit: at the highest dose activity change, negative = inhibition, usual class: inhibitors; also: % is scaled to controls: 0 for no effect and ±100 for the full control effect; nearly all actives have a fitted effect of over 55% in size
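ATXN2-luciferase reporter cells (luciferase flanked by upstream and downstream ATXN2 gene portions) were treated 24 h at 37 °C with compounds at up to 57 uM. SteadyGlo luminescence gave expression; GF-AFC fluorescence gave viability.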
S2 tox = cell viability loss in ATXN counter-screen; S2 cells (HEK-293 line with an ATXN2-luciferase reporter) viability, CellTiter-Fluor protease fluorescence, 24 h; 400,000 tested, 0.49% active; Potency, µM (titrated, usually from 56.7 µM), actives largely listed as cytotoxic; also: nearly all actives have a fitted effect of over 40% in size
Nrf2 block = inhibitors of Nrf2 signaling. 360,000 tested, 2.1% active. Potency, µM (series often up to 46 µM), for the others: at the highest dose activity change, negative = inhibition, most hits filed as inhibitors. A549 ARE-Fluc reporter, luciferase luminescence, 18-24 h. AID 504444; also: % is scaled to controls: 0 for no effect and ±100 for the full control effect; nearly all actives have a fitted effect of over 60% in size
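A549 ARE_Fluc cells, 5000/well, 5% FBS OPTI-MEM; compounds in dose-response, 18-24 h at 37 °C/5% CO2; CellTiter-Fluor viability read (Ex 405/Em 525), then BugLite luciferase luminescence = Nrf2 activity.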
HepG2 viability = kills HepG2 cells in TGF-b inhibitor counter-screen; HepG2 CAGA-GFP viability, ATP luminescence, 18 h; Potency, µM (top dose mostly 46.1 µM), inactives show at the highest dose activity change, negative = cytotoxicity, hits mostly cytotoxic; 410,000 tested, 0.76% active; AID 588856
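HepG2 CAGA-GFP cells (1000/well, DMEM with 1% FBS) received compound, then TGF-beta at 500 pg/mL final, and were incubated 18 hours at 37 degrees C. Viability was read by CellTiter-Glo luminescence. Media-only wells were set as complete cell-killing and DMSO as no toxicity.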
TGFb inhibitor = TGF-b pathway inhibition | HepG2 CAGA-GFP TGF-b/SMAD3 reporter, GFP fluorescence, 18 h; TGF-beta stimulated, 500 pg/mL final | Potency, µM (top dose mostly 46.1 µM), inactives show top-dose activity, negative = inhibition, actives largely listed as inhibitors | 410,000 tested, 1.2% active; also: % is scaled to controls: 0 for no effect and ±100 for the full control effect; nearly all actives have a fitted effect of over 65% in size
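Smad-responsive CAGA-GFP expression was quantified in HEPG2 cells exposed to compounds and 500 pg/mL final TGF-beta for 18 h at 37 degrees C; unstimulated wells defined full inhibition.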
Starred values were filed as active, the others as inactive; ! = a repeat was not active; [ ] = another dose, or the depositor's remark. Calls follow the shape of the dose curve; as a rule, active = well fitted curve in the direction sought with a large enough effect; inconclusive = small, poorly fitted or top-dose-only effect, or another doubt; inactive = no such curve, though single readings can be large; an effect the other way counts as inactive or inconclusive. Potency is read from the fitted curve at half-maximal effect.

Results for C=CCNc1ncnc2c1[nH]c1ccc(Cl)cc12 ?
A549 viability: inconclusive; ATXN2 expr inh: -18.1%; S2 tox: inactive; Nrf2 block: 8.2µM*; HepG2 viability: 1.8%; TGFb inhibitor: inconclusive

Results for Cc1ccc(S(=O)(=O)/N=C(\Sc2ccccc2)c2ccccc2)cc1 ?
A549 viability: -1.9%; ATXN2 expr inh: 20µM*; S2 tox: inconclusive; Nrf2 block: 1.6%; HepG2 viability: -7.7%; TGFb inhibitor: -8.8%

How did O=C1C=CC(O)(c2cc(=O)c3c(O)cc(O)cc3o2)C=C1 do in these assays?
A549 viability: inconclusive; ATXN2 expr inh: 7.94µM*; S2 tox: 12.6µM*; Nrf2 block: inconclusive; HepG2 viability: 15.8µM*; TGFb inhibitor: 3.98µM*

How did O=C1Nc2cc(C(=O)N3CCOCC3)ccc2S/C1=C\c1ccccc1 do in these assays?
A549 viability: 0.9%; S2 tox: inactive; Nrf2 block: 8.2%; HepG2 viability: -20.9%; TGFb inhibitor: -23.4%

How did Cc1ccc(C)c(NC(=O)C2CCCN2/C=C/C(=O)C(F)(F)F)c1 (centres undefined) do in these assays?
A549 viability: 1.1%; ATXN2 expr inh: 0.1%; S2 tox: inactive; Nrf2 block: -4.4%; HepG2 viability: 6.8%; TGFb inhibitor: -12.5%

How did CCn1c(=O)[nH]c(=O)c2c(N)c(C(=O)c3cc(F)ccc3F)sc21 do in these assays?
A549 viability: 4.7%; ATXN2 expr inh: -22.1%; S2 tox: inactive; Nrf2 block: inconclusive; HepG2 viability: 0.2%; TGFb inhibitor: 11.2µM*

What do the screens show for `C=C1C(=O)C23CCC4C(C)(C(=O)OC)CCCC4(C)C2CCC1(O)C3` (centres undefined)?
A549 viability: inconclusive; ATXN2 expr inh: inconclusive; S2 tox: 5.32µM*; Nrf2 block: inconclusive; HepG2 viability: 2.82µM*; TGFb inhibitor: 3.16µM*

How did COc1ccccc1CNC(=O)c1c(N)n(CCCN2CCOCC2)c2nc3ccccc3nc12 do in these assays?
A549 viability: inconclusive; ATXN2 expr inh: inconclusive; S2 tox: inactive; Nrf2 block: 18.4µM*; HepG2 viability: -110.4%; TGFb inhibitor: inconclusive

How did CCC(NC(=O)c1cc(COc2cc(C)c(Cl)c(C)c2)on1)c1ccncc1 (centres undefined) do in these assays?
A549 viability: -2.0%; S2 tox: inactive; Nrf2 block: 7.8%; HepG2 viability: -37.1%; TGFb inhibitor: inconclusive

What do the screens show for `O=C(Cn1cnc2ccccc2c1=O)Nc1ccc2c(c1)OCO2`?
A549 viability: 9.2%; ATXN2 expr inh: 57.6%; S2 tox: inactive; Nrf2 block: inconclusive; HepG2 viability: -2.1%; TGFb inhibitor: 11.4%

What do the screens show for `COC(=O)/C(=C\c1cc(OC)c(OC)c(OC)c1)c1nc2ccccc2[nH]1`?
A549 viability: inconclusive; ATXN2 expr inh: -5.1%; S2 tox: inactive; Nrf2 block: -20.6%; HepG2 viability: -18.8%; TGFb inhibitor: 1.1%

What do the screens show for `CN(c1ccc(C(=O)N2CCCCCC2)cc1)S(=O)(=O)c1ccc(Cl)cc1`?
A549 viability: -8.6%; ATXN2 expr inh: -19.1%; S2 tox: inactive; Nrf2 block: 23.1µM*; HepG2 viability: 0.4%; TGFb inhibitor: -32.7%

What do the screens show for `Cc1c(CCC(=O)NCCC(=O)O)c(=O)oc2c(C)c3oc4c(c3cc12)CCCC4`?
A549 viability: 11.7%; S2 tox: inactive; Nrf2 block: inconclusive; HepG2 viability: -25.2%; TGFb inhibitor: -2.3%

Results for COc1ccc(OCC(=O)Nc2c3c(nn2C(C)(C)C)CSC3)cc1 ?
A549 viability: -6.4%; ATXN2 expr inh: 16.0%; S2 tox: inactive; Nrf2 block: 11.6µM*; HepG2 viability: 6.1%; TGFb inhibitor: -0.6%

What do the screens show for `CC1CCN(C(=O)C(C)Sc2nc(-c3ccccc3)cc(C(F)(F)F)n2)CC1` (centres undefined)?
A549 viability: 1.9%; ATXN2 expr inh: -22.8%; S2 tox: inactive; Nrf2 block: inconclusive; HepG2 viability: 4.1%; TGFb inhibitor: 15.8µM*!

What do the screens show for `Cc1ccc(S(=O)(=O)/N=C2\C=C(NS(=O)(=O)c3ccccc3)C(=O)c3ccccc32)cc1`?
A549 viability: -2.9%; ATXN2 expr inh: -31.0%; S2 tox: 20µM*; Nrf2 block: 0.4%; HepG2 viability: -40.0%; TGFb inhibitor: inconclusive

How did O=C(CSc1nnc(-c2ccccc2F)o1)Nc1ccc(N2CCOCC2)cc1 do in these assays?
A549 viability: 7.9%; S2 tox: inactive; Nrf2 block: inconclusive; HepG2 viability: -5.1%; TGFb inhibitor: -8.9%

Results for CC(=O)c1c(C)oc2ccc(N(C(=O)c3ccncc3)S(=O)(=O)c3ccc(C)cc3C)cc12 ?
A549 viability: 4.0%; ATXN2 expr inh: -11.3%; S2 tox: inactive; Nrf2 block: inconclusive; HepG2 viability: -22.5%; TGFb inhibitor: -3.7%

Results for Cc1cccc(N2CCN(C(=O)CNC(=O)c3cccc([N+](=O)[O-])c3)CC2)c1C ?
A549 viability: -3.4%; ATXN2 expr inh: -36.4%; S2 tox: inactive; Nrf2 block: 23.1µM*; HepG2 viability: -8.8%; TGFb inhibitor: -24.5%

How did CCC1CCCCN1S(=O)(=O)c1ccc(C(=O)Nc2nnc(-c3cccs3)o2)cc1 (centres undefined) do in these assays?
A549 viability: inconclusive; ATXN2 expr inh: inconclusive; S2 tox: inactive; Nrf2 block: 5.01µM*; HepG2 viability: -32.3%; TGFb inhibitor: inconclusive

How did Cc1ccc(-n2cc(-c3ccccc3)c3c(N4CCOCC4)ncnc32)cc1 do in these assays?
A549 viability: -20.1%; ATXN2 expr inh: -17.5%; S2 tox: inactive; Nrf2 block: 23.1µM*; HepG2 viability: -1.7%; TGFb inhibitor: 9.5%

What do the screens show for `NC(=S)NN=C1Cc2cccc3cccc1c23`?
A549 viability: 8.6%; ATXN2 expr inh: -11.1%; S2 tox: inactive; Nrf2 block: inconclusive; HepG2 viability: -19.8%; TGFb inhibitor: inconclusive

How did CC(=O)OCC(=O)[C@@]1(O)CCC2C3CCC4=CC(=O)CC[C@]4(C)C3[C@@H](O)C[C@@]21C (some centres undefined) do in these assays?
ATXN2 expr inh: -10.8%; S2 tox: inactive

What do the screens show for `COc1ccc(C2CC(c3ccc(Cl)cc3)=NN2c2ccc(S(N)(=O)=O)cc2)cc1` (centres undefined)?
A549 viability: -6.6%; ATXN2 expr inh: 0.0%; Nrf2 block: inconclusive; HepG2 viability: 17.8µM*; TGFb inhibitor: inconclusive

Results for CC(=O)Nc1ccc(NC(=O)c2cc3c(=O)n(Cc4cccnc4)ccc3nc2C)cc1 ?
A549 viability: -0.3%; ATXN2 expr inh: 12.6%; S2 tox: inactive; Nrf2 block: 7.2%; HepG2 viability: 17.8µM*; TGFb inhibitor: -2.2%
